Usually inhibition stands for the change of the read-out against control, counted positive when it falls.

Each structure is given as a SMILES string. For some of these results: Potency and affinity values are given separately. Calls of active or inactive are those of the source.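 How the source made its calls, unless noted: active means fluorescence ratio normalized to control raised more than 50% in primary screen plus both repeat runs; inactive means the rest.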

Experiment [1] concerns TRPC4 beta (transient receptor potential cation channel C4), mouse. In words: TRPC4 cation channel opening, retest – cell-based, Fluo4 calcium, HEK293 TRPC4beta/mu-opioid, duplicates, 10 µM, confirmation (AID 2426). As to conditions: Fluo4 calcium fluorescence, at 10 µM; stronger effect = higher value.
The test system of experiment [2] is transient receptor potential cation channel C4 beta (TRPC4), mouse. In words: TRPC4 cation channel opening, second retest – cell-based, second round, Fluo4, HEK293 TRPC4beta/mu-opioid, 1 µM, confirmation (AID 2461;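 active means primary screen active and over 50% activation in each of two duplicate runs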). As to conditions: Fluo4 calcium fluorescence, at 1 µM; stronger effect = higher value.
Experiment [3] deals with TRPC4 (transient receptor potential cation channel C4 beta), mouse. In words: potentiation of DAMGO EC20 TRPC4 response – cell-based, second round, Fluo-4, HEK293 TRPC4beta/mu-opioid, 1 µM, confirmation (AID 2554;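 active means primary screen hit whose fluorescence ratio, in both repeats, exceeds the weak agonist control mean by 3 SD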). As to conditions: DAMGO EC20, Fluo-4 calcium flux, at 1 µM; stronger effect = higher value. (In general: Calcium flux is commonly read through the fluorescence of an indicator in the cells.)

Experiment [4] deals with TRPC4 beta (transient receptor potential cation channel C4), mouse. In words: potentiation of DAMGO EC20 TRPC4 response – cell-based, Fluo-4, HEK293 TRPC4beta/mu-opioid, confirmation (AID 2555;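 active means primary screen hit whose calcium fluorescence ratio, in both repeats, exceeds the weak agonist control mean by 3 SD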). As to conditions: DAMGO EC20, Fluo-4 calcium flux, at 10 µM; stronger effect = higher value.
The target in experiment [5] is Short transient receptor potential channel 4 (Mus musculus) (UniProt Q9QUQ5). In words: blockers of DAMGO-evoked TRPC4 calcium flux – cell-based, Fluo4, HEK293 TRPC4beta/mu-opioid, confirmation (AID 2636;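 active means calcium signal cut by more than 3 SD below the full-agonist control yet still positive, in both repeats and the earlier primary screen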). As to conditions: at 10 µM; stronger effect = higher value.
Sequence of Short transient receptor potential channel 4 (Mus musculus) (Q9QUQ5 whole entry, looked up): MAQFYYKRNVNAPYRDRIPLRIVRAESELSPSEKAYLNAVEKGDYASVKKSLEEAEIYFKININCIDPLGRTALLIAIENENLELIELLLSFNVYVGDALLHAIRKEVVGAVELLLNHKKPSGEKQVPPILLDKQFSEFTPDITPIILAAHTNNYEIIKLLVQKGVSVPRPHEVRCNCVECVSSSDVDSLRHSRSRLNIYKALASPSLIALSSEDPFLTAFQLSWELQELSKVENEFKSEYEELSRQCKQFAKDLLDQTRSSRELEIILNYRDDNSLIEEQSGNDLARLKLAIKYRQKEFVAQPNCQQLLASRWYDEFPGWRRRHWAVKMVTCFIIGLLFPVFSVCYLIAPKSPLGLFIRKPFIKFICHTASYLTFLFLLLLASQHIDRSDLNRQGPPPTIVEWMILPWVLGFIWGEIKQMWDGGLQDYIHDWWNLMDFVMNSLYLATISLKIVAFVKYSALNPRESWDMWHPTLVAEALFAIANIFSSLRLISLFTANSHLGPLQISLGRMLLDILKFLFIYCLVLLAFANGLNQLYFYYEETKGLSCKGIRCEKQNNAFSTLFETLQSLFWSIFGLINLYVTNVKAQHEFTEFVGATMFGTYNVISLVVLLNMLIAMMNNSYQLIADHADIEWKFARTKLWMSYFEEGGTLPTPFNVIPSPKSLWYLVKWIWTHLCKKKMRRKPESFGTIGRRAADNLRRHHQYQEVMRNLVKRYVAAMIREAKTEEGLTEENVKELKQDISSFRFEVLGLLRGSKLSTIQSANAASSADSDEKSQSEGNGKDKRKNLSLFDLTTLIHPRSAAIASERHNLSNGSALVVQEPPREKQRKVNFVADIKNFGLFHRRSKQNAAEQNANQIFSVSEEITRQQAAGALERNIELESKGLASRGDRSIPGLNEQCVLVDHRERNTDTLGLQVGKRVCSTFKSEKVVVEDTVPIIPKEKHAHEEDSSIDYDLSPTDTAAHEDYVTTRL
For experiment [6] the target is unchanged. In words: blockers of DAMGO-evoked TRPC4 calcium flux – cell-based, second round, Fluo4, HEK293 TRPC4beta/mu-opioid, 1 µM, confirmation (AID 2637;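 active means calcium signal ratio cut to more than 3 SD under the fully stimulated control mean yet still positive, in both repeats and the primary screen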). The settings on record: at 1 µM; stronger effect = higher value.
Experiment [7] shares this target. In words: calcium entry via TRPC4 opening agents – cell-based, HEK293 TRPC4/mu-opioid, Fluo-4 calcium, dose response (AID 434937;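 active means primary screen activator hit with a dose response curve and TRPC4 channel activation at any tested dose; inactive means no activation, no dose response, or not a primary hit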). As to conditions: HEK293 TRPC4 cells, Fluo-4 calcium fluorescence ratio; series mostly up to 20 µM.
Experiment [8] has the same target. In words: potentiation of DAMGO-evoked TRPC4 calcium signal – cell-based, HEK293 TRPC4/mu-opioid, Fluo-4 calcium, EC20 DAMGO, dose response (AID 434941;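 active means earlier screen potentiator hit that boosts the TRPC4 ion channel at some dose, with a dose response; inactive means no potentiation, no dose response, or not a prior hit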;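 further: calcium entry triggered by an EC20 dose of DAMGO at the co-expressed mu-opioid receptor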). The settings on record: HEK293 TRPC4/mu-opioid cells, Fluo-4 calcium fluorescence; series mostly up to 20 µM.
Experiment [9] has the same target. In words: block of DAMGO-driven TRPC4 calcium entry – cell-based, HEK293 TRPC4/mu-opioid, Fluo-4 calcium, dose response (AID 434942;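 active means primary screen inhibitor hit that blocks the TRPC4 channel at some tested dose, yielding a dose curve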). The settings on record: HEK293 TRPC4/mu-opioid cells, DAMGO-evoked Fluo-4 calcium ratio; series mostly up to 20 µM.
Experiment [10] has as its target Short transient receptor potential channel 6 (Mus musculus) (UniProt Q61143). In words: TRPC6 blockade by TRPC4 inhibitor hits – cell-based, HEK293, membrane potential dye, duplicate, selectivity assay for TRPC4 inhibitor project, confirmation (AID 434948;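 active means active in primary screen and both duplicates, each dropping signal beyond three positive-control SD with fluorescence still positive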). As to conditions: HEK293 TRPC6, membrane potential dye fluorescence, at 10 µM, stimulated with maximal-effect acetylcholine; stronger effect = higher value.

The target is the same in experiment [11]. In words: TRPC6 opening by TRPC4 activator hits – cell-based, HEK293, membrane potential dye, duplicate, selectivity assay for TRPC4 activator project, confirmation (AID 434950;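 active means membrane potential signal rise above negative control mean plus 3 SD in both duplicates, also active in the earlier TRPC4 screen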). The settings on record: HEK293 TRPC6, membrane potential fluorescence, at 10 µM; activation: stronger effect = higher value; outcome: activation.
The target is the same in experiment [12]. In words: positive modulators of mouse TRPC6 channel – HEK293 cells, membrane potential dye, duplicate, selectivity assay for TRPC4 potentiator project, confirmation (AID 434952;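 active means compound raising the membrane signal above positive-control mean plus 3 SD in both repeats, and a primary screen hit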). The settings on record: HEK293 TRPC6, membrane potential dye fluorescence, at 10 µM, maximal acetylcholine added after compound; stronger effect = higher value.
Experiment [13] has as its target Short transient receptor potential channel 4 (Mus musculus) (UniProt Q9QUQ5). In words: calcium flux activators in TRPC4/5HT1a cells, counter-screen for TRPC4 activator project, cell-based, second counter screen, HEK293 TRPC4/5HT1a, Fluo-4 (AID 434977;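 active means calcium signal rise above buffer-control mean plus 5 SD in both duplicates, and also a hit in the primary screen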). The settings on record: Fluo-4 calcium flux, at 10 µM; stronger effect = higher value.
Experiment [14] in a line: serotonin-gated TRPC4 signal block – cell-based, second counter screen, HEK293 TRPC4/5HT1a, Fluo-4, counter-screen for TRPC4 inhibitor project, confirmation (AID 434978;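 active means primary screen active whose calcium signal fell more than 3 SD beyond the full-serotonin control mean in both duplicate plates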;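 further: serotonin given first at submaximal then at maximal dose after compound preincubation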). As to conditions: Fluo-4 calcium flux, at 10 µM, serotonin added to trigger calcium flux; stronger effect = higher value. On the technique in general: The purpose of a counterscreen is to sort out artefacts and off-target activity.

Experiment [15] deals with TRPC4 (mouse), co-expressed with 5HT1a in HEK293. In words: enhancement of serotonin-evoked TRPC4 response – cell-based, second counter screen, HEK293 TRPC4/5HT1a, Fluo-4, counter-screen for TRPC4 potentiator project, confirmation (AID 434979;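 active means signal rise over 3 SD above mean of control wells given weak agonist, in both repeats and first screen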). As to conditions: Fluo-4 calcium flux, at 10 µM, serotonin added at its EC20 dose; stronger effect = higher value.
Experiment [16] can be described thus: nonspecific calcium rise without TRPC4 – cell-based, HEK293 mu-opioid receptor line, counter-screen for TRPC4 activator project, confirmation (AID 449723;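 active means hit in primary screen, with calcium signal over 5 SD above buffer well mean in both duplicates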;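 further: counter screen cells carry the mu-opioid receptor alone and lack TRPC4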). The settings on record: HEK293 mu-opioid cells, Fluo-4 calcium fluorescence, at 10 µM; stronger effect = higher value.
The nature of experiment [17]: nonspecific potentiation of DAMGO calcium response – cell-based, HEK293 mu-opioid receptor line, counter-screen for TRPC4 allosteric potentiator project, confirmation (AID 449724;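 active means calcium signal rise more than 3 SD above the low-dose agonist control mean, in both duplicate plates and the primary screen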;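 further: HEK293 cells carrying mu-opioid receptor only with no TRPC4 channel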). As to conditions: HEK293 mu-opioid receptor cells, Fluo-4 calcium flux, at 10 µM, compound added before EC20 DAMGO stimulus; stronger effect = higher value.

Sequence of Short transient receptor potential channel 6 (Mus musculus) (Q61143 whole entry, looked up): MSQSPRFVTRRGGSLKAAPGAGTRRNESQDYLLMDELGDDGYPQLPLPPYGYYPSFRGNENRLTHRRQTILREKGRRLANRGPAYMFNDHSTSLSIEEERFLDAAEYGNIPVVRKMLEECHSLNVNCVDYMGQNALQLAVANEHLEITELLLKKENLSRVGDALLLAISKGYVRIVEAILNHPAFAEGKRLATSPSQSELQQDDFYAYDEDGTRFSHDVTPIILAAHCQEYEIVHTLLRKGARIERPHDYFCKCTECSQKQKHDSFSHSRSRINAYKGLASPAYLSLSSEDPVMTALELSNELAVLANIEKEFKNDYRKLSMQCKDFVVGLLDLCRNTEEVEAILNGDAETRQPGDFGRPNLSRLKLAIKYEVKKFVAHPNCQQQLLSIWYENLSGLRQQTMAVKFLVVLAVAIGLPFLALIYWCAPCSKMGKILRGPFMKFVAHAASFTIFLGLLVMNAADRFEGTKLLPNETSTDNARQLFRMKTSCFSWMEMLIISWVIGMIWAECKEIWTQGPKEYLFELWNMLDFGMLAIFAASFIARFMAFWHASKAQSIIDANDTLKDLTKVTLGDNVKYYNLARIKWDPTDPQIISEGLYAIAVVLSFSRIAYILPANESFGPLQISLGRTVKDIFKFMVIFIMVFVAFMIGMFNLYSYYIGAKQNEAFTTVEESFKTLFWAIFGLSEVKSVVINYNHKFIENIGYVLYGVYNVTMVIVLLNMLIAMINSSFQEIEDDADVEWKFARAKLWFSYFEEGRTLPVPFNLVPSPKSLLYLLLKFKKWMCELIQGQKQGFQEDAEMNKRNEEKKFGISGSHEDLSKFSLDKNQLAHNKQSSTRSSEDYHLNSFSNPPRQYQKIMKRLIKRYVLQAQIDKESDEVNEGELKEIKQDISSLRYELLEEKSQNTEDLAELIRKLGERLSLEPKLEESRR

As for `COc1cccc(OCc2cc(C(=O)N3CCN(C)C(c4ccccc4)C3)no2)c1` (stereo not drawn), the result in [1], in [2], in experiment [3], in [4], in [5] and in experiment [6] was inactive. In addition, the outcome in [7], in experiment [8], in [9], in [10], in experiment [11] and in experiment [12] was inactive. Besides, the outcome in experiment [13], in experiment [14], in experiment [16] and in experiment [17] was inactive. Besides, in [15], the potentiation was 16.7% (active).

Consider `CSc1ccc(S(=O)(=O)NCC(=O)OCC(=O)N(C)Cc2ccccc2)cc1[N+](=O)[O-]`, for which the outcome in experiment [1], in experiment [2], in [3], in [4], in experiment [5] and in experiment [6] was inactive. In addition, the result in [7], in experiment [8], in [9], in [10], in experiment [11] and in [12] was inactive. For the same compound, the result in experiment [13], in experiment [14], in [15], in experiment [16] and in experiment [17] was inactive.

Regarding `Cc1cccc(NC(=O)c2cc([N+](=O)[O-])ccc2N2CCN(C)CC2)c1`, the outcome in experiment [1], in [2], in experiment [3], in experiment [4], in experiment [5] and in [6] was inactive. The outcome in experiment [7], in [8], in experiment [9], in experiment [10], in [11] and in experiment [12] was inactive. Besides, the outcome in [13], in [14], in [16] and in experiment [17] was inactive. Besides, the potentiation in [15] is 18.8% (active).

Turning to `Cc1ccc(Cn2c(=N)c(C(=O)NCC3CCCO3)cc3c(=O)n4ccccc4nc32)cc1` (stereo not drawn), the outcome in [1], in experiment [2], in [3], in experiment [5], in experiment [6] and in experiment [7] was inactive. Moreover, the result in experiment [8], in experiment [9], in experiment [10], in experiment [11], in [12] and in [13] was inactive. Also, the result in experiment [14], in experiment [16] and in [17] was inactive. Besides, the potentiation was 47% (active) in [4] and 19.2% (active) in [15].

As for `CCCCN(C)C(=O)Cn1ncc2c3ccccc3n(CCC)c2c1=O`, the result in [1], in [2], in experiment [3], in [5], in experiment [6] and in experiment [7] was inactive. Also, the result in [8], in experiment [9], in experiment [10], in experiment [11], in [12] and in [13] was inactive. Moreover, the result in experiment [14], in experiment [16] and in [17] was inactive. In addition, the potentiation in experiment [4] was 37% (active); in [15], 42.7% (active).

With `COC(=O)c1ccccc1N=Nc1c(C)[nH][nH]c1=O`, the outcome in experiment [1], in experiment [2], in [3], in experiment [5], in [6] and in experiment [7] was inactive. Further, the result in [8], in [9], in [10], in experiment [11], in experiment [12] and in [13] was inactive. Moreover, the outcome in [14], in experiment [16] and in experiment [17] was inactive. For the same compound, the figures for the potentiation in [4] and in experiment [15] were 73% (active) and 14.7% (active), respectively.

`O=S(=O)(Nc1ccc(S(=O)(=O)Nc2cccc3ccccc23)cc1)c1ccccc1`: the outcome in [1], in [2], in experiment [3], in experiment [4], in experiment [5] and in [6] was inactive. In addition, the result in [7], in experiment [8], in [9], in experiment [10], in experiment [11] and in [12] was inactive. In addition, the outcome in experiment [13], in experiment [14], in experiment [15], in experiment [16] and in [17] was inactive.

Regarding `CC(C)(C)c1ccc(-c2nnc3sc(-c4ccccn4)nn23)cc1`, the result in experiment [1], in [2], in [3], in [5], in [6] and in experiment [7] was inactive. Besides, the outcome in [8], in experiment [9], in experiment [10], in [11], in [12] and in [13] was inactive. The outcome in experiment [14], in experiment [15], in [16] and in experiment [17] was inactive. Further, the potentiation in [4] is 68% (active).

For `Cc1cc(Nc2ccccc2O)c2ccccc2n1`, the outcome in experiment [1], in experiment [2], in experiment [3], in experiment [4], in experiment [5] and in [6] was inactive. For the same compound, the result in experiment [7], in experiment [8], in experiment [9], in experiment [10], in experiment [11] and in experiment [12] was inactive. The outcome in experiment [13], in [14], in [15], in experiment [16] and in experiment [17] was inactive.

`CN(C)CCCOC(=O)c1ccc(Cl)cc1Cl`: the outcome in [1], in experiment [2], in experiment [5], in experiment [6], in [7] and in experiment [8] was inactive. Moreover, the outcome in experiment [9], in experiment [10], in [11], in experiment [12], in experiment [13] and in experiment [14] was inactive. In addition, the result in experiment [16] and in [17] was inactive. Moreover, the potentiation in experiment [3] is 16% (active); in [4] it was 8% (active); in [15] it was 18.3% (active).

For `CCCn1c(=O)c(C(=O)NCC2CCCO2)c(O)c2ccccc21` (stereo not drawn), the outcome in [1], in experiment [2], in [5], in experiment [6], in experiment [7] and in experiment [8] was inactive. Besides, the outcome in experiment [9], in experiment [10], in experiment [11], in experiment [12], in [13] and in experiment [14] was inactive. Also, the outcome in experiment [16] and in [17] was inactive. For the same compound, the potentiation in experiment [3] was 16% (active); in experiment [4], 11% (active); in [15], 7.45% (active).

As for `OCCN(CCO)c1ncnc2c1sc1nc(N3CCOCC3)c3c(c12)CCCC3`, the result in [1], in experiment [2], in experiment [3], in experiment [5], in [6] and in experiment [7] was inactive. Also, the outcome in experiment [8], in experiment [9], in experiment [10], in experiment [11], in experiment [12] and in experiment [13] was inactive. Further, the outcome in [14], in experiment [16] and in experiment [17] was inactive. In addition, the potentiation in experiment [4] was 10% (active); in experiment [15] it was 27.8% (active).

As for `CC(=O)Oc1ccc(NC(=O)CCC2CCCCC2)c(C(=O)O)c1`, the outcome in experiment [1], in [2], in experiment [3], in experiment [4], in experiment [6] and in [7] was inactive. Besides, the outcome in [8], in [9], in [10], in experiment [11], in experiment [12] and in experiment [13] was inactive. Besides, the result in experiment [14], in [15], in experiment [16] and in experiment [17] was inactive. Besides, the inhibition in experiment [5] is 68% (active).

For the compound `O=S(=O)(NCC1NCCc2ccccc21)c1ccccc1` (stereo not drawn), the outcome in [1], in [2], in experiment [3], in experiment [4], in [5] and in experiment [6] was inactive. Moreover, the outcome in experiment [7], in [8], in experiment [9], in [10], in experiment [11] and in [12] was inactive. Besides, the result in experiment [13], in experiment [14], in [15], in [16] and in [17] was inactive.

These data come from PubChem BioAssay.
